Source: publication PMC4336329 (PLoS ONE, 2015)
Hit rate of the full screen: of about 310,000 compounds, about 14,000 (4.5%) showed an effect of 50% or more. The effect is printed as a negative number. The full list was thinned out, with strong results kept by preference.

Target: human ether-à-go-go-related gene (hERG) potassium channel (human, UniProt Q12809)
Assay: primary screen, population patch clamp on CHO cells stably expressing hERG; higher = less effect of the substance
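Also: peak tail current of the secondary pulse compared with the same well before compound.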

human ether-à-go-go-related gene (hERG) potassium channel, sequence (Q12809 whole entry, looked up): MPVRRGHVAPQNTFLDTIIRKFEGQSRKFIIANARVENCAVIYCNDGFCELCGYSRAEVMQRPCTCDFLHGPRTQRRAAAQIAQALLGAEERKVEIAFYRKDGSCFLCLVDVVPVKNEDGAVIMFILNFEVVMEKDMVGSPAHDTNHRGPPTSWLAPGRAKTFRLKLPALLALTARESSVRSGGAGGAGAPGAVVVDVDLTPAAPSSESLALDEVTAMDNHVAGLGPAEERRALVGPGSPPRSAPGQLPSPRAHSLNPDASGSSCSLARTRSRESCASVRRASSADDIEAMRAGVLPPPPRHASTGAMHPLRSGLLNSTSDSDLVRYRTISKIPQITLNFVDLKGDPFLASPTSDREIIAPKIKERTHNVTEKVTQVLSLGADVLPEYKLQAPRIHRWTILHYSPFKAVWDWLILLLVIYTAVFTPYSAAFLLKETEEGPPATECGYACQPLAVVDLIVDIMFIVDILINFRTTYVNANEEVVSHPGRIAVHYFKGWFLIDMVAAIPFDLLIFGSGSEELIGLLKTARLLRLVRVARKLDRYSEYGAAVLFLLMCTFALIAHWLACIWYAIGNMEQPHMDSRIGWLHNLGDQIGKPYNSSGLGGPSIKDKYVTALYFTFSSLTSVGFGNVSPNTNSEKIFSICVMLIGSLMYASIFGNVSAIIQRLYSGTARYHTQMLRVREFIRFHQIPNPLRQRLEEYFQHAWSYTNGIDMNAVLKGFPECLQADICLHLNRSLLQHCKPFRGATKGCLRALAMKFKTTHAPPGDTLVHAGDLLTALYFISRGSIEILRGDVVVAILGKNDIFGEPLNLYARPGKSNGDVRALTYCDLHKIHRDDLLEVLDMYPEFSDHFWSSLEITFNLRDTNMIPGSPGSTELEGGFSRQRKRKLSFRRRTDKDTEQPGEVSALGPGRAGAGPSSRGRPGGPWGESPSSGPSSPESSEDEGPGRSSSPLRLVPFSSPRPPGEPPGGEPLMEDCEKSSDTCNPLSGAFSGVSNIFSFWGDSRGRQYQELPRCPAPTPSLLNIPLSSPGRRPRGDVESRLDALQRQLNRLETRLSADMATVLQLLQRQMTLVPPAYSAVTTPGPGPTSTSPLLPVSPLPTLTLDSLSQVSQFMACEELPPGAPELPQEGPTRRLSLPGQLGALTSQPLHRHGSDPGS

Row | SMILES | hERG current change (%, negative = inhibition) at 10uM
1 | Cc1cccc(C)c1NC(=O)N1CCCC1C(=O)Nc1ccc(-n2cnnn2)cc1 (stereo not drawn) | -35.8%
2 | O=C(CN1CCN(S(=O)(=O)c2ccc(F)cc2)CC1)c1ccc(O)c(O)c1 | -34.9%
3 | CC(C)(C)c1ccc(C(=O)/C=C2\NC(=O)CS2)cc1 | -9.16%
4 | CCCCCCC1CC(/C(C)=N\NC(N)=O)OC1=O (stereo not drawn) | -53%
5 | CCCNC(=O)C1(CC2CC(c3ccccc3)=NO2)CCN(C(=O)CCCCCBr)CC1 (stereo not drawn) | -50%
6 | CN(C)S(=O)(=O)c1cc(NC(=O)CN2CCN(c3ccccc3F)CC2)ccc1Cl | 5.43%
7 | COc1ccc(O)c(CN2CCC(n3nccc3NC(=O)CCOc3ccccc3)CC2)c1 | -60.4%
8 | CCOP(=O)(OCC)C(NC(=O)Nc1cccc(Cl)c1)c1ccccc1 (stereo not drawn) | 5.75%
9 | COc1ccccc1OCC(=O)OCC(=O)Nc1ncc(Cl)cc1Cl | 12.8%
10 | COc1ccc(Cl)cc1NC(=O)NC1CCCCC1 | 10.3%
11 | O=C(Nc1cccc(Cl)c1)C1CCCCC1 | -9.14%
12 | Cc1cc(C(=O)N2CCc3ccccc3C2)n[nH]1 | 5.11%
13 | C/C(=N\NC(=O)c1ccncc1)c1cc2ccccc2o1 | -20.5%
14 | CCN(CC)c1cc(Oc2ccccc2)ncn1 | -9.54%
15 | CCOc1ccc(CCNC(=O)c2ccc(CS(=O)Cc3ccccc3Cl)o2)cc1 (stereo not drawn) | -19%
16 | COc1ccc(N(CC(=O)NCc2cccnc2)S(=O)(=O)c2ccccc2)c(OC)c1 | -8.52%
17 | CN(C)S(=O)(=O)c1ccc(NC(=O)c2ccc(Br)o2)cc1 | -9.84%
18 | Cc1csc(=O)n1CC(=O)OCC(=O)c1c(N)n(CC(C)C)c(=O)n(C)c1=O | -10.7%
19 | NC(=O)NC(=O)C(c1ccccc1)N1CCN(S(=O)(=O)c2ccc(Br)s2)CC1 (stereo not drawn) | -52.2%
20 | Cn1c(CO)cnc1SCc1ccc(F)cc1 | 18.2%
21 | CCN(CC)CCCN=Cc1c(O)n(-c2ccccc2C)c(=O)c2ccccc12 | -52.8%

Row | SMILES | hERG current change (%, negative = inhibition) at 10uM
22 | CCCOc1ccc(/C=N\NC(=O)CCc2n[nH]c(=O)[nH]c2=O)cc1OC | 2.51%
23 | COc1ccccc1N1CCN(C(=O)c2cn(Cc3ccccc3)nc2-c2cccnc2)CC1 | -8.12%
24 | COc1cc(C(O)P(=O)(OCCC(C)C)c2ccc(N(C)C)cc2)cc(OC)c1OC (stereo not drawn) | 10.9%
25 | Cc1cccc2c1N(C)C(=O)C2=O | 17.1%
26 | CCOC(=O)C1(CCOc2ccccc2)CCN(CC2CC2)CC1 | -47.4%
27 | CCCSc1nnc(-c2cccc(S(=O)(=O)N(C)C)c2)n1-c1cc(OC)ccc1OC | -68.2%
28 | CCCOc1ccc(C2=CSC3=NCCN23)cc1Cl | -67.8%
29 | C/C(=N\NC(=O)C1CC1)c1cccs1 | 9.16%
30 | CCOC(=O)C1C(=O)NC(N2CCCCC2)=NC1c1ccco1 (stereo not drawn) | 8.22%
31 | N#Cc1c(Oc2ccc3ccccc3c2)sc(C(=O)c2ccccc2)c1N | 11.1%
32 | CCN(CC)c1ccc(NC(=O)CN2CCN(CC(=O)Nc3ccc(OC)cc3)CC2)cc1 | -74.9%
33 | CC(=O)c1ccc(Nc2cc(C)nc3ccccc23)cc1 | -31.3%
34 | COc1ccc(C2=NS(=O)(=O)N(C)C(C(=O)N3CCOCC3)=C2)cc1OC | -2.16%
35 | O=C(O)c1cc(O)ccc1NC(=O)C1CCCO1 (stereo not drawn) | -0.924%
36 | CC(=O)c1c(C)nc(-c2ccc(Cl)cc2)nc1NC(=O)C(C)C | -9.25%
37 | C=CCn1c(SCc2csc(C)n2)nc2sc3c(c2c1=O)CCCCC3 | -8.41%
38 | COc1nccnc1NS(=O)(=O)c1ccc(NCc2ccccc2O)cc1 | 7.4%
39 | O=C(c1ccccc1)N1N=C(C(F)(F)F)CC1(O)c1ccccc1 (stereo not drawn) | 10.6%
40 | O=C(Cc1cccs1)N1CCN(c2cccc(Cl)c2)CC1 | -12%
41 | Nc1c(N2CCCC2)c2ccccc2oc1=O | 2.82%
42 | CCC1CCCCN1c1nc(-c2ccncc2)nc2ccccc12 (stereo not drawn) | -42.5%

Row | SMILES | hERG current change (%, negative = inhibition) at 10uM
43 | Cc1nn(CCCC(=O)Nc2ccccn2)c(C)c1[N+](=O)[O-] | 18.3%
44 | O=C(O)c1nn2c(c1Br)NC(c1ccccc1)CC2C(F)(F)F (stereo not drawn) | 12.2%
45 | CCOC(=O)C1=C2SCCN2C(=O)C(C#N)C1(C)C (stereo not drawn) | 7.34%
46 | CC(C)Cn1c(N)c(C(=O)COC(=O)c2ccc(F)cc2)c(=O)n(C)c1=O | 17.1%
47 | Cc1cccc(NC(=O)CC2NCCNC2=O)c1 (stereo not drawn) | 8.94%
48 | COc1ccc(Cl)cc1N(CC(=O)Nc1ccc2c(c1)OCO2)S(C)(=O)=O | -24%
49 | C#CCOCCOCCOCCNc1nc(N2CCN(C(=O)[C@H](C(C)C)n3cc(CCO)nn3)CC2)nc(N2CCN(C(=O)[C@H](C(C)C)n3cc(CCO)nn3)CC2)n1 | 2.97%
50 | C=CCn1c(SC2CCOC2=O)nc2sc(CC)cc2c1=O (stereo not drawn) | -65.4%
51 | O=C(C1=C[C@H](c2ccc(Br)cc2)C[C@H](OCc2ccc(CO)cc2)O1)N1CCN(Cc2ccc3c(c2)OCO3)CC1 | -19.8%
52 | CCCc1nnc(NC(=O)CCC(=O)N2CCN(C3c4ccccc4-c4ccccc43)CC2)s1 | -3.76%
53 | Cn1cc([C@@H]2C[C@H]3CN(Cc4cccc(Cl)c4)C(=O)[C@]34CCCN24)c2ccccc21 | -72.7%
54 | N#CC(C#N)=C1C=CC=CN1/C(=C\c1ccccc1Cl)C(=O)c1ccccc1 | 8.73%
55 | CCOC(=O)/C(C#N)=C/N1CCOCC1 | -1.97%
56 | O=C(Cn1ccsc1=NC(=O)c1ccco1)c1ccccc1 | -6.93%
57 | O=C(NCc1ccccn1)c1ccc(Cl)c(S(=O)(=O)N2CCOCC2)c1 | -4.89%
58 | O=C(N/N=C/c1ccc(O)c([N+](=O)[O-])c1)C1CC1(c1ccccc1)c1ccccc1 (stereo not drawn) | -50.7%
59 | CCOC(=O)c1c(C)n(C)c2ccc(OCC(O)CN3CCCCCC3)cc12.Cl (stereo not drawn) | -18.4%
60 | CCc1ccc(CN(C)C(=O)CC2C(=O)NCCN2Cc2ccoc2)cc1 (stereo not drawn) | 4.18%
61 | O=C1C2Sc3[nH]c(=O)sc3C(c3ccccc3)C2C(=O)N1c1ccccc1 (stereo not drawn) | -2.84%
62 | CCOc1ccc(NC(=S)N2CCC(N(C)CCN3CCOCC3)CC2)cc1 | -15.9%
63 | CN1CCc2c(sc(NC(=O)CS(=O)(=O)c3ccccc3)c2C(N)=O)C1.Cl | -23.4%

Row | SMILES | hERG current change (%, negative = inhibition) at 10uM
64 | CCC(CC)C(=O)NCCc1ccc(F)cc1 | 12.1%
65 | O=C(c1cc(COc2ccc(F)cc2Cl)on1)N1CCN(c2cnccn2)CC1 | -46.9%
66 | COc1ccc2nc(NC(=O)CS(=O)(=O)Cc3ccccc3)sc2c1 | 23.2%
67 | Cc1nn(-c2ccc([N+](=O)[O-])cc2)c(N)c1-c1ccccc1 | -19.1%
68 | CCc1cc(=O)oc2cc(C)c3c(C)coc3c12 | 16.3%
69 | O=c1c(-c2ccnn2-c2ccc(F)cc2)cnc2n1CCS2 | 19.9%
70 | COc1ccccc1-c1nnc(SCC(=O)Nc2nc(-c3ccccc3)cs2)n1C | -71.8%
71 | COc1ccccc1C(=O)Nc1ccc(CN2CCCCC2)cc1 | -28.4%
72 | Cn1c(=O)n(CCc2ccccc2)c(=O)c2c1nc1n2CCCN1c1ccccc1 | -20.7%
73 | C=CCN1C(=O)NC(c2ccc(OC)cc2)(C(F)(F)F)S/C1=C(\C#N)c1nnc(N2CCOCC2)n1-c1ccccc1 (stereo not drawn) | -62.4%
74 | FC(F)(F)c1nc(N2CCCC2)ncc1-c1nnnn1-c1ccc(Cl)cc1 | -4.4%
75 | OCCN(CCO)CC(O)COc1ccc(Br)cc1 (stereo not drawn) | 3.82%
76 | Cl.Oc1ccc(CCNc2c3ccccc3nc3ccccc23)cc1O | -68.2%
77 | CCCc1ccc(C(=O)N2CCN(c3ccccc3OCC)CC2)cc1 | -56.3%
78 | O=C(Cc1ccccc1)NCc1ccc2c(c1)OCO2 | 3.22%
79 | CN(C)CCCNCCNC(=O)/C=N\O.Cl | -65.4%
80 | Nc1c(Cl)c(Cl)nc(C(=O)OCC(=O)NCc2ccccc2)c1Cl | -18.2%
81 | COc1ccc(C(=O)C2CCN(CC(=O)Nc3cc(C)cc(C)c3)CC2)cc1 | -65.2%
82 | COc1cc(NC(=O)[C@@H](NC(=O)c2ccco2)C(C)C)c(OC)cc1NC(=O)c1ccccc1 | -36%
83 | Cc1nc(N/N=C/c2ccc(Br)cc2)cc(N2CCOCC2)n1 | -0.525%
84 | CC(C)(C)SCCNC(=O)c1ccc(CN2CCc3ccccc3C2)cc1 | -35.1%
